# ATXN viability = cell viability loss in ATXN counter-screen | S2 cells (HEK-293 line with an ATXN2-luciferase reporter) viability, CellTiter-Fluor protease fluorescence, 24 h | Potency, µM (top dose mostly 56.7 µM), hits mostly cytotoxic | hit rate 0.49% among 400,000 | AID 651635; further: nearly all actives have a fitted effect of over 40% in size
# ATXN2 expr inh = inhibitors of ATXN2 expression | HEK-293 ATXN2-luciferase reporter, luminescence, 24 h | Potency, µM (top dose mostly 57 µM), actives largely listed as inhibitors | hit rate 0.72% among 360,000; further: nearly all actives have a fitted effect of over 55% in size
#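 ATXN2-luciferase reporter cells (luciferase flanked by upstream and downstream ATXN2 gene portions) were treated 24 h at 37 °C with compounds at up to 57 uM. SteadyGlo luminescence gave expression; GF-AFC fluorescence gave viability.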
# KB-V1 MDR tox = KB-V1 MDR subline cytotoxicity | KB-V1 MDR cells viability, CellTiter-Glo, 72 h | Potency, µM (top dose mostly 46.1 µM), usual class: cytotoxic | hit rate 3.4% among 400,000; further: nearly all actives have a fitted effect of over 60% in size
#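 KB-V1, DMEM (no phenol red) + 10% FBS; cpd pin-transferred, titration series; 72 h, 37 degrees C; CellTiter-Glo, luminescence. Data normalized, curve-fit.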
# KB-3-1 tox = kills parental KB-3-1 adenocarcinoma cells. hit rate 1.4% among 400,000. KB-3-1 viability, CellTiter-Glo ATP luminescence, 72 h. Potency, µM (series often up to 46.1 µM), usual class: cytotoxic. AID 1347075; further: nearly all actives have a fitted effect of over 60% in size
#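 Luminescent ATP read-out (CellTiter-Glo) measures survival of drug-naive KB-3-1 cells after 72 h compound exposure at 37 °C. Titration series was screened from lowest to highest concentration, with DMSO vehicle plates as background controls.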
# HT1080 IDH1KD tx = kills HT-1080 cells with IDH1 knockdown. HT-1080 IDH1 knockdown viability, ATP luminescence, 48 h. Potency, µM (series often up to 46.1 µM), actives largely listed as cytotoxic. hit rate 2% among 360,000. AID 686971
#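 IDH1KD HT-1080 cells, 750/well, RPMI + 5% FBS; compound pinned after 2 h settling; 48 h, 37 °C; CellTiter-Glo luminescence; % activity normalised to DMSO and no-cell wells; curves fitted, classed by r2 and efficacy.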
# HT1080-NT tox = kills 2HG-producing HT-1080-NT fibrosarcoma cells; hit rate 1.6% among 360,000; HT-1080-NT fibrosarcoma viability, CellTiter-Glo ATP luminescence, 48 h; Potency, µM (titrated, usually from 46.1 µM), hits mostly cytotoxic;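 further: NT is the 2HG producing partner of a matched IDH1 knockdown line; nearly all actives have a fitted effect of over 55% in size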
#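 Compounds were tested in concentration-response format on HT-1080-NT cells for 48 hours at 37 degrees C. Cell viability came from CellTiter-Glo luminescence; curves were classified by r2, response magnitude and activity.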
# Numbers stand for hits; n = inactive; u = inconclusive; x = no result shown; [ ] = another dose, or the depositor's remark. This is a sample that favours compounds with a hit; in the whole collection about 6.2% have one here. The call rests on the fitted dose curve; in most records, active means well fitted curve in the direction sought with a large enough effect; inconclusive means small, poorly fitted or top-dose-only effect, or another doubt; inactive means no such curve, though single readings can be large; an effect the other way counts as inactive or inconclusive.
SMILES,ATXN viability,ATXN2 expr inh,KB-V1 MDR tox,KB-3-1 tox,HT1080 IDH1KD tx,HT1080-NT tox
CN1CCc2c(sc3c2C(=O)NC(c2ccc(C(C)(C)C)cc2)N3)C1 (centres undefined),n,n,n,n,x,x
O=C(NCC1CCC2(CCN(Cc3cccc4cccnc34)CC2)O1)c1ccco1 (centres undefined),n,x,x,x,x,x
CCOC(=O)c1c(C)c(C(=O)NCc2ccc(OC)cc2)c(C)n1CC,n,n,n,n,x,x
O=C(c1cccs1)N1N=C(c2ccccc2)CC1c1ccccc1O (centres undefined),n,n,n,n,n,n
O=[N+]([O-])c1ccc(/C=C/c2ccnc3ccccc23)cc1,x,x,n,u,x,x
Cc1nc2c(oc3ccccc32)c(=O)o1,n,n,n,n,n,n
Cc1ccc(C(=O)Nc2ccccc2C(=O)NCc2ccccc2)cc1,u,n,4.6µM,n,n,n
N=C1S/C(=C\c2ccc(-c3cccc(Cl)c3)o2)C(=O)N1c1nccs1,5.62µM,3.55µM,u,7.31µM,u,n
COc1ccc2c(c1)CCc1c(C(=O)NCc3cccnc3)noc1-2,n,n,8.2µM,u,n,n
C#CCOCCOCCOCCNc1nc(N2CCN(C(=O)CCCCCCCCCCNC(=O)[C@H](CCCCN)n3cc(C)nn3)CC2)nc(N2CCN(C(=O)CCCCCCCCCCNC(=O)[C@@H]([C@H](C)O)n3cc(C)nn3)CC2)n1,x,u,u,20.6µM,u,10.3µM
CCCn1c(SCC(=O)Nc2ccccc2OC)nnc1-c1ccco1,u,n,u,u,18µM,16µM
CC(C)CN(CC(C)C)c1ccc(/C=C/c2ccnc3ccccc23)cc1,x,x,n,n,x,x
C/C(=N\NC(=O)c1cccc(N/N=C(\C)c2ccco2)c1)c1ccco1,u,x,u,n,n,n
FC(F)(F)c1cccc(NC(=S)Nc2cccc(NC(=S)Nc3cccc(C(F)(F)F)c3)n2)c1,n,u,u,u,23.1µM,u
COc1ccc(O)c(C(=O)N2CCC3(CC2)c2ccccc2[C@@H](NC(=O)c2ccccn2)[C@@H]3OC)c1,n,x,x,x,x,x
CCn1c2ccccc2c2cc(NC(=O)c3ccc([N+](=O)[O-])cc3)ccc21,n,n,n,u,n,n
O=C(NC1CCCCC1)C(c1ccccc1F)n1c(=O)c(-c2cc3ccccc3[nH]2)nc2ccccc21 (centres undefined),x,x,u,u,u,n
Cc1ccc2c(c1)Oc1ccc(NC(=O)CCCl)cc1C(=O)N2,n,x,u,n,16µM,u
C/C=C/C=C/C(=O)OC(C)C(=O)Nc1cc([N+](=O)[O-])ccc1OC (centres undefined),u,n,n,n,n,n
N#C/C(=C\c1ccc(-c2ccc(C(=O)O)cc2)o1)C(=O)Nc1ccccc1C(=O)O,n,n,u,n,x,x
O=C(Nc1ccc(N2CCN(C(=O)c3ccco3)CC2)cc1)c1cc(Br)ccc1Cl,x,u,2.06µM,u,u,u
CCOc1ccc(-c2c(C)nn3c(C)c(C(=O)NCCc4ccc(C)cc4)cnc23)cc1OCC,n,n,n,n,x,x
CCC(C)NC(=O)CC(c1ccc(OC)cc1)n1cccc1 (centres undefined),n,n,n,n,n,n
CNc1nc(NCc2ccc(C)cc2C)c2sccc2n1,u,u,u,n,u,u
COc1cc2c(c(OC)c1OC)-c1ccc(NC(=O)c3ccc(F)cc3)c(=O)cc1[C@@H](NC(C)=O)CC2,n,x,n,u,u,u
SMILES,ATXN viability,ATXN2 expr inh,KB-V1 MDR tox,KB-3-1 tox,HT1080 IDH1KD tx,HT1080-NT tox
CCOC(=O)c1sc(NC(=O)Nc2ccccc2Cl)cc1C,u,n,20.6µM,u,n,n
COc1ccc(C(=O)N2CCN(c3cccc(Cl)c3)CC2)cc1,u,n,21µM,n,n,n
CN(CC(=O)NCCc1ccc(S(N)(=O)=O)cc1)CC(=O)Nc1ccc(Cl)c(C(F)(F)F)c1,n,u,n,16µM,n,n
CC(=O)Nc1ccc(C(=O)N/N=C/c2cc(Br)cc(Br)c2O)cc1,n,25µM,n,n,u,u
O=C(CCS(=O)(=O)Cc1ccccc1F)N1CCc2ccccc2C1,n,n,n,n,n,n
C=C1[C@@H](O)[C@H](CC(C)C)N(Cc2ccccc2Br)S1(=O)=O,x,n,n,u,u,23µM
C#CCOCCOCCOCCNc1nc(N2CCOCC2)nc(N2CCN(C(=O)CCCCCCCCCCNC(=O)[C@H]([C@@H](C)CC)n3cc(CCCCN=C(N)N)nn3)CC2)n1,n,n,n,n,n,n

# Screening data as filed in PubChem BioAssay.
